Compounds with a hit are over-represented: about 4.5% of the library has one in this group of screens.
697 NFkB inh: lowers PMA/ionomycin-induced NF-kB signal in 697 B cells. AID 435022. 697 B-cell NF-kB luciferase reporter, 16 h. hit rate 0.33% among 330,000. inhibition, % at 4 µM; in the data active = inhibition above about 35%
CSC inhib: cancer stem cell inhibition; cancer stem cell-like cells viability, luminescence; inhibition, % at 7.5 µM; hit rate 1.1% among 300,000; in the data active = inhibition above about 75%; inconclusive = no clear call, values can overlap the other calls; tested in HMLE shEcad cells
Mdm2 MdmX PPI: inhibitors of human Mdm2/MdmX interaction; O15151+Q00987; SaOS-2 split-luciferase Mdm2/MdmX complementation, luminescence; inhibition, % at 8 µM; hit rate 3% among 330,000; AID 485346;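 active = inhibition of at least 50% at 8 µM in the primary screen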
Target sequence (O15151 whole entry, looked up): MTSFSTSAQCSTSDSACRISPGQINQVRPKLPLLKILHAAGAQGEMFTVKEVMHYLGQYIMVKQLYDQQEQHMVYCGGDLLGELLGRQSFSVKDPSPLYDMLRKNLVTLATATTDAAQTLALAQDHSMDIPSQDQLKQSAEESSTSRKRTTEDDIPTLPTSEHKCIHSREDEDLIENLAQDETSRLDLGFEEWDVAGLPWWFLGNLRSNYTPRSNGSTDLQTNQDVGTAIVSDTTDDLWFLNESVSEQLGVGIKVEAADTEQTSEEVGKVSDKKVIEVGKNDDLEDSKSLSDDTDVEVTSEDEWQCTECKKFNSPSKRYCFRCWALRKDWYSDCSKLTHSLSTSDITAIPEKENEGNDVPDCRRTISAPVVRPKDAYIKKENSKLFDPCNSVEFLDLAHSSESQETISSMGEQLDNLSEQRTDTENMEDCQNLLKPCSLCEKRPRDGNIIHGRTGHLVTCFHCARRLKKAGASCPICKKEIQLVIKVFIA
Target sequence (Q00987 whole entry, looked up): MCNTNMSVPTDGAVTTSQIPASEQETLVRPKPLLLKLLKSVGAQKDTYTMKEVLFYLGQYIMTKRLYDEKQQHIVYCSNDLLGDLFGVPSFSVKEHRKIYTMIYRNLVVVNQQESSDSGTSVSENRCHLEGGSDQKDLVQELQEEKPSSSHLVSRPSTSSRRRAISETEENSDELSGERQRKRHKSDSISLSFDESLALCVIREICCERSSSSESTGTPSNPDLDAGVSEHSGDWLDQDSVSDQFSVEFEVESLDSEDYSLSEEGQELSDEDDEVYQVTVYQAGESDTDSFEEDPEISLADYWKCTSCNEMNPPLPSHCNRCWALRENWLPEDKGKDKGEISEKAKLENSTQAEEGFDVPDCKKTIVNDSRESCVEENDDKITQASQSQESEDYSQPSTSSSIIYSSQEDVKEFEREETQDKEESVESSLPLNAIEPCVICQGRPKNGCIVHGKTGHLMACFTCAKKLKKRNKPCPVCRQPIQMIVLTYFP
Gli-Sufu antag: Gli-Sufu pathway antagonism | hit rate 0.74% among 340,000 | AID 588413 | Sufu-KO-LIGHT fibroblasts, Gli luciferase reporter luminescence | inhibition, % at 5 µM;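 active = inhibition above about 55%, limit read from the data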;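 note: 0% = DMSO-treated cells and 100% = wells with medium but no cells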
Jurkat NFkB inh: inhibitors of the PMA/ionomycin-induced NF-kB reporter in Jurkat cells; PMA/ionomycin-induced NF-kB luciferase reporter, luminescence; inhibition, % at 4 µM; hit rate 0.53% among 330,000; AID 435003; in the data active = inhibition above about 50%
Beta cell apopt: beta cell apoptosis inhibition; protection from apoptosis, % (concentration not given with the values); AID 435005; hit rate 0.8% among 300,000; INS-1E cytokine-induced death, ATP luminescence, 48 h; percent of positive-control rescue, neutral wells zero;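 active = Every replicate reaches about 75%, or at least half do and their mean reaches it too, limit read from the data; inconclusive = At least half of replicates reach the limit but their mean does not; inactive = Under half of replicates reach the limit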;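 note: 0% = cytokine-treated negative control wells and 100% = positive control rescue; higher means more ATP so stronger rescue from cytokine killing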
Mdm2-MdmX conf: confirmation of human Mdm2/MdmX interaction inhibitors; shares compounds with Mdm2 MdmX PPI; Mdm2-MdmX binding, luminescent assay; inhibition, % at 8 µM; hit rate 55% among 10,000; in the data active = inhibition above about 40%
Full FLuc ctr: counter-screen for Mdm2/MdmX inhibitors: full-length luciferase; shares compounds with Mdm2 MdmX PPI; SaOS-2 full-length luciferase counterscreen, luminescence; inhibition, % at 8 µM; hit rate 77% among 6,200;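 active = mean inhibition at 8 µM reaching about 37%, which flags the compound as non-specific, limit read from the data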;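 note: p53-null SaOS-2 cells with luciferase driven by a doxycycline-inducible promoter; compound on cells about two nights before reading with doxycycline added after day one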
The depositor's hits bear a star; u = inconclusive; x = not tested or not shown.

SMILES	697 NFkB inh	CSC inhib	Mdm2 MdmX PPI	Gli-Sufu antag	Jurkat NFkB inh	Beta cell apopt	Mdm2-MdmX conf	others
C#CCN1C=C(C(=O)OCC)C(C)N(Cc2ccccc2I)S1(=O)=O (stereo not drawn)	-11.0	x	54.7*	6.1	x	x	49.2*	Full FLuc ctr=51.4*
Brc1ccc2nc(N3CCN(c4ccccc4)CC3)sc2c1	-174.6	-7.3	-146.0	-18.0	-142.1	4.2	x
CCn1c(=N)n(CC(=O)c2ccc(Br)s2)c2ccccc21	-22.8	11.1	-12.6	10.4	-26.7	-3.2	x
Cc1ccc(NC(=O)c2cc(S(=O)(=O)N(C)C)ccc2N2CCCC2)cc1F	9.0	21.8	52.1*	15.3	-12.7	-8.1	38.0
Cc1ccc(/C=N/NS(=O)(=O)c2ccc([N+](=O)[O-])cc2)o1	6.7	-16.5	20.0	-5.3	12.1	-4.6	x
COc1cc(/C=N/NC(=Nc2ccc(C)cc2)c2nc3ccccc3s2)ccc1O	-86.3	x	82.8*	-29.1	-57.7	16.1	79.5*	Full FLuc ctr=50.8*
Nc1nc(SCc2ccccc2Cl)nc2nc3c(cc12)CCCC3	1.4	0.8	13.6	-0.9	-3.2	5.4	x
COc1ccc(S(=O)(=O)N2CCOCC2)cc1NC(=O)c1ccc(S(=O)(=O)N(C)c2ccccc2OC)cc1	x	x	x	-2.2	x	x	x
Cc1ccccc1OCC(=O)Nc1ccccc1N1CCCCC1	16.9	63.4	36.7	-0.3	-2.1	4.5	x
CCn1cc([N+](=O)[O-])c(C(=O)N2N=C(c3ccc4ccccc4c3)CC2c2cc(Br)ccc2O)n1 (stereo not drawn)	-1.1	-3.2	98.8*	4.5	-10.3	26.7	41.5*	Full FLuc ctr=38.6*
CC[C@]12c3[nH]c4ccc(Cl)cc4c3CCN1C(=O)[C@@H](CC(=O)NC/C=C(\C)CCC=C(C)C)C[C@@H]2C(=O)N1CCN(C(=O)C2CC2)CC1	8.2	x	69.7*	12.1	x	x	37.5	Full FLuc ctr=71.3*
Cc1ccc(-c2nn3c(C)nnc3c3ccccc23)cc1S(=O)(=O)N(C)CCO	27.7	16.7	52.9*	36.5	-19.5	-7.3	12.6
Clc1nc(-c2ccccn2)nc2scc(-c3ccccc3)c12	-202.0	0.3	57.3*	-40.3	-73.9	51.1	36.6
Clc1ccc(Cc2ccccn2)cc1	-1.1	x	-5.1	0.3	1.9	x	x
O=C1C(=O)N(Cc2cccs2)c2ccccc21	-7.3	2.7	13.2	1.3	-3.6	-10.0	x
Cc1cc(C(=O)CCC(=O)NC(C)c2ccc(S(N)(=O)=O)cc2)c(C)s1 (stereo not drawn)	-1.9	-9.0	24.6	-9.5	-3.9	3.6	x
CC(=O)Nc1nnc(SCC(=O)Nc2ccc3c(c2)OCCO3)s1	3.9	6.6	15.6	-2.9	7.0	-1.6	x
O=C(Nc1ccccc1)Oc1cccc(Br)c1	-16.1	1.3	13.0	-3.2	-10.6	0.2	x
COc1ccc(-n2nc3c(N4CCC(C(=O)NCC(C)c5ccccc5)CC4)nnc(C)c3c2C)cc1 (stereo not drawn)	18.2	-3.3	70.4*	28.4	23.3	13.0	6.7
CC(=O)Nc1cccc(C(=O)OCC(=O)Nc2ccc(Cl)cn2)c1	19.3	-10.7	12.7	-8.8	13.5	0.7	x
CCCCn1c(=O)[nH]c(=O)c2c1nc(Cn1ncc(Cl)c(Cl)c1=O)n2CCC	3.3	-2.3	100.2*	30.8	18.3	4.0	93.2*	Full FLuc ctr=51.5*
O=C(Nc1ccc([N+](=O)[O-])cc1)/C(=C/c1cccc([N+](=O)[O-])c1)NC(=O)C1CCCCC1	-0.3	-7.8	26.6	4.8	6.0	13.2	x
CCC1CN(C(=O)N2CCC(C(=O)NCCc3ccc(OC)cc3OC)CC2)c2ccccc2O1 (stereo not drawn)	-6.9	-8.9	23.3	15.8	3.3	3.6	x
COC(=O)c1ccc(C)c(NS(=O)(=O)c2ccc(OC)cc2)c1	12.9	55.9	70.1*	32.4	35.8	42.3	60.5*	Full FLuc ctr=100.2*
CCn1c(=O)c(C(=O)Nc2ccccc2S(N)(=O)=O)c(O)c2ccccc21	-31.1	x	55.9*	-18.1	-3.8	-2.5	3.5
SMILES	697 NFkB inh	CSC inhib	Mdm2 MdmX PPI	Gli-Sufu antag	Jurkat NFkB inh	Beta cell apopt	Mdm2-MdmX conf	others
O=C1CN(C(=O)COC(=O)CCc2ccccc2O)c2ccccc2N1	17.6	-7.9	-10.1	-2.6	3.7	-23.1	x
COc1cc(C(=O)OCC(=O)NC(=O)C2CCCCC2)ccc1OC(F)F	-5.5	3.7	-3.1	-1.4	-7.3	-5.4	x
C[C@]12CCC(=O)C[C@@H]1CC[C@@H]1[C@@H]2CC[C@]2(C)[C@@H](C(=O)COC(=O)CCC(=O)O)CC[C@@H]12	-6.7	-15.5	-14.4	8.2	-33.3	-1.4	x
COc1ccc(N2CCN(S(=O)(=O)c3cc(C)ccc3OC)CC2)cc1	-1.9	4.0	19.7	2.0	-6.5	0.2	x
CC(=O)CC1OC(=O)C(Br)=C1NCc1ccccc1 (stereo not drawn)	-33.3	41.0	66.9*	10.3	39.2	-5.4	47.5*	Full FLuc ctr=4.6
O=C(CN1C(=O)NC2(CCCCC2)C1=O)Nc1ccc(Cl)cc1	-35.1	-5.7	0.3	-12.4	-17.1	-6.5	x
CCc1ccc(-c2cc3c(=O)n(CC(=O)NCCCN4CCC(Cc5ccccc5)CC4)nc(C)n3n2)cc1	-34.9	-18.8	100.4*	20.2	22.5	14.4	98.8*	Full FLuc ctr=53.0*
CCOC(=O)C1=C(C)n2c(s/c(=C/c3cccc([N+](=O)[O-])c3)c2=O)=NC1c1ccc(O)c(OC)c1 (stereo not drawn)	20.0	-5.0	81.8*	13.0	16.1	19.4	76.5*	Full FLuc ctr=26.4
COc1ccc(C(C)NCCC(c2ccc(OC(C)C)cc2)c2ccccc2OC)cc1 (stereo not drawn)	-1.0	104.1*	99.4*	2.9	14.1	82.0*	69.3*	Full FLuc ctr=55.6*
O=C(Nc1nnc(-c2ccccc2Cl)s1)c1ccccc1F	-14.5	0.3	86.3*	-45.5	-7.8	0.2	-8.4
COc1cccc(CC(=O)n2nc(N)c3cc4ccc(OC)cc4nc32)c1	-93.4	29.3	64.1*	-1.8	2.1	-10.3	-7.8
Cc1ccc(NC(=O)c2cc(C(=O)c3cc(Cl)ccc3O)cn(-c3ccc(C)cc3)c2=O)cc1	-8.6	-5.7	87.7*	-7.5	1.8	47.5	85.8*	Full FLuc ctr=43.8*
CCOc1cc(/C=C2/NC(=O)N(CC(=O)Nc3cccc(C)c3)C2=O)ccc1OC	18.6	-3.8	70.2*	-1.5	10.7	-5.7	65.2*	Full FLuc ctr=32.2
CC1(C)Oc2ccc(C(=O)NC3CCCCC3)cc2N(CC#N)C1=O	2.0	-7.2	5.3	18.2	2.9	x	x
Cc1ccc(/C=C/C(=O)O)cc1S(=O)(=O)N1CCc2ccccc21	0.2	-8.1	-9.9	8.5	-2.8	-9.9	x
CC(C)CC(NC(=O)c1ccc(Cl)cc1)C(=O)OCC(=O)c1ccc2c(c1)NC(=O)CO2 (stereo not drawn)	5.9	43.0	95.1*	1.4	-4.4	67.8	94.3*	Full FLuc ctr=17.2
COc1ccc(Nc2nc(N3CCCC3)nc(N3CCCC3)n2)c(OC)c1	-0.6	29.2	2.1	11.6	22.5	3.2	x
